From PubChem BioAssay
DT40 TDP1 CPT – growth inhibition of DT40 Tdp1-/-;hTDP1 cells with camptothecin (screen for TDP1 inhibitors); chicken DT40 Tdp1-/-;hTDP1 cells + 20 nM CPT, ATP luminescence, 48 h; Potency, µM (top dose mostly 46.2 µM), inactives show top-dose activity change, negative = growth inhibition, most hits filed as inhibitors; 420,000 tested, 12% active; note: potency is the fitted concentration of half-maximal effect; % is set by controls: 0 for no effect and ±100 for the full control effect; nearly all actives have a fitted effect of over 55% in size
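Cell growth measured by CellTiter-Glo luminescence after a minimum 48 h, 37 C compound exposure with 20 nM CPT in Tdp1-knockout DT40 cells stably expressing hTDP1, seeded 400/well; qHTS titration format.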
HepG2 tox – counter-screen for TGF-b inhibitors: cytotoxicity in HepG2 cells; HepG2 CAGA-GFP viability, ATP luminescence, 18 h; Potency, µM (doses to about 46.1 µM), without a hit: at the highest dose activity change, negative = cytotoxicity, hits mostly cytotoxic; 410,000 tested, 0.76% active; AID 588856; note: potency is the fitted concentration of half-maximal effect
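HepG2 CAGA-GFP cells (1000/well, DMEM with 1% FBS) received compound, then TGF-beta at 500 pg/mL final, and were incubated 18 hours at 37 degrees C. Viability was read by CellTiter-Glo luminescence. Media-only wells were set as complete cell-killing and DMSO as no toxicity.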
ASM inhibitor – human S-ASM enzyme inhibition | P17405 | placental ASM, HMU-PC fluorogenic substrate, 60 min | Potency, µM (highest dose often 57.5 µM), for inactives: at the highest dose activity change, negative = inhibition, hits mostly inhibitors | 340,000 tested, 0.006% active | AID 504937; note: potency is the fitted concentration of half-maximal effect
Target sequence (P17405 47-631 limits assumed): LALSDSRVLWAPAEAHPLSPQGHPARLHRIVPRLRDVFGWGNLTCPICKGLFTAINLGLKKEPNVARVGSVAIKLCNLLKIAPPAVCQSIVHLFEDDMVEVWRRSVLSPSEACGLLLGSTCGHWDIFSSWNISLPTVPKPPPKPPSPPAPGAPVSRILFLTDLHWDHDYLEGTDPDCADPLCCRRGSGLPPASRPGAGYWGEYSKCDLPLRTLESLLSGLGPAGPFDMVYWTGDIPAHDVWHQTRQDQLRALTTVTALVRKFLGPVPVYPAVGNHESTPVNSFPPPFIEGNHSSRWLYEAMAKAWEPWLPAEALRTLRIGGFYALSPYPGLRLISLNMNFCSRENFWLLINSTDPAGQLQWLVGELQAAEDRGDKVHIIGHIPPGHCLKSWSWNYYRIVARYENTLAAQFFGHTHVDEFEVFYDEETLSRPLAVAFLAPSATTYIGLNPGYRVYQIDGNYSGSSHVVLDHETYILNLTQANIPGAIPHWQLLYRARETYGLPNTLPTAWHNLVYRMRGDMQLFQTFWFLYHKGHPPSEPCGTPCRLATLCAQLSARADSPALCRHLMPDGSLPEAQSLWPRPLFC
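qHTS format. ASM enzyme prepared from human placenta hydrolyses the fluorogenic substrate HMU-PC0 (9 uM final) over 60 min at 37 °C after a 10 min compound preincubation.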
TGFb inhibitor – blocks TGF-b signaling | HepG2 CAGA-GFP TGF-b/SMAD3 reporter, GFP fluorescence, 18 h; TGF-beta stimulated, 500 pg/mL final | Potency, µM (series often up to 46.1 µM), for inactives: top-dose activity, negative = inhibition, most hits filed as inhibitors | 410,000 tested, 1.2% active | AID 588855; note: potency is the fitted concentration of half-maximal effect; % is set by controls: 0 for no effect and ±100 for the full control effect; nearly all actives have a fitted effect of over 65% in size
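HEPG2 CAGA-GFP cells (1000/well, DMEM with 1% FBS) were pre-incubated 2 h at 37 degrees C, given compound by pin tool, then stimulated with TGF-beta at 500 pg/mL final for 18 h before per-cell GFP fluorescence imaging.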
IL-1B inflam inh – inflammasome signaling inhibition, IL-1 beta readout. THP-1 LPS/ATP IL-1B secretion, AlphaLISA, 16 h; active compounds read low. activity change, % at 57.5 µM. 360,000 tested, 4.7% active; in the data active = activity change below about -50%; inconclusive = mostly about -30% to -49%; note: % is set by controls: 0 for no effect and ±100 for the full control effect
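Secreted IL-1B measured by AlphaLISA bead assay after 16 h compound exposure of THP-1 cells; compounds (final up to 57.5 uM) added 1 h before LPS (250 ng/mL) and ATP (1.25 mM) stimulation; lower signal means less secretion.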
DT40 TDP1 no CPT – qHTS for Inhibitors of human tyrosyl-DNA phosphodiesterase 1 (TDP1): qHTS in cells in absence of CPT | DT40 Tdp1-/- hTDP1 cells, no CPT, ATP luminescence, 48 h | Potency, µM (series often up to 46.2 µM), inactives show at the highest dose activity change, negative = growth inhibition, usual class: inhibitors | 420,000 tested, 15% active | AID 686978, 2013; note: potency is the fitted concentration of half-maximal effect; % is set by controls: 0 for no effect and ±100 for the full control effect; nearly all actives have a fitted effect of over 55% in size
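Chicken DT40 Tdp1-/- cells complemented with human TDP1, screened without camptothecin (DMSO vehicle only), 400 cells/well. Compounds pin-transferred, cells incubated at 37 °C for at least 48 hr. Growth read as ATP-dependent luminescence (CellTiter-Glo, 30 min at RT).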
* = called active by the depositor; ? = inconclusive; nt = not tested or not shown. Hits are enriched below; roughly 19% of the tested compounds scored in any of these assays. Unless noted, calls come from the whole dose curve; as a rule, active = well fitted curve in the direction sought with a large enough effect; inconclusive = small, poorly fitted or top-dose-only effect, or another doubt; inactive = no such curve, though single readings can be large; an effect the other way counts as inactive or inconclusive.

SMILES	DT40 TDP1 CPT	HepG2 tox	ASM inhibitor	TGFb inhibitor	IL-1B inflam inh	DT40 TDP1 no CPT
COc1ccccc1NC(=O)CCN1CCCCC1	3%	2%	nt	-10%	nt	4%
Cc1cc(NC(=O)CCCSc2nc(-c3ccco3)cc(C(F)(F)F)n2)n(-c2ccccc2)n1	?	-9%	?	?	-27	21µM*
O=C(Nc1ccncc1)c1sc2ccccc2c1Cl	?	-28%	-1%	-30%	-55*	18µM*
Cn1c(=O)c2cc(NC(=S)NCc3ccccc3F)ccc2n1Cc1cccc(C(F)(F)F)c1	21µM*	-17%	nt	-1%	-1	?
O=S(=O)(c1ccccc1)N1CCC(O)(CSc2ccc(F)cc2)CC1	?	-17%	2%	0%	-20	?
Cc1c(Br)c([N+](=O)[O-])nn1C(C)C(=O)N1CCCc2ccccc21 (configuration not stated)	?	-26%	-8%	-20%	10	16µM*
C[C@H]1COC(=O)[C@@H](CC(=O)OC(C)(C)C)C/C=C\C[C@@H](CC(=O)N[C@H](CO)Cc2ccccc2)C(=O)N1	?	-15%	-2%	7%	2	?
COc1ccc([C@H]2CC(=O)C=C(c3ccc(Cl)c(C(F)(F)F)c3)C2)cc1OC	?	-38%	-20%	?	-56*	?
COc1ccc(S(=O)(=O)N2CCc3ccccc32)cc1C(=O)Nc1ccc(C(N)=O)cc1	23µM*	-90%	2%	?	0	?
Cc1cccc([C@@H]2[C@@H]3C(=O)N(Cc4ccccc4)C(=O)[C@@H]3[C@]3(Cc4ccccc4)C(=O)N(c4ccccc4)C(=O)N23)c1	-12%	-9%	6%	-8%	17	-9%
Cc1cc(C)cc(N=c2c([N+](=O)[O-])nn(-c3cccc(Cl)c3)n2O)c1	11µM*	-27%	-6%	-28%	-1	?
Cc1ccc(-c2cnc3c(c2)C(=O)N([C@H](C)CO)C[C@@H](C)[C@@H](CN(C)C(=O)Cc2ccccc2)O3)cc1	0%	-9%	nt	-10%	?	?
Cc1ccc(NC(=O)C(OC(=O)c2cc(C)oc2C)c2ccccc2)cc1 (configuration not stated)	-2%	3%	-9%	?	-11	?
Cc1cc(C)n(-c2nc3ccccc3nc2N2CCN(c3cccc(C)c3C)CC2)n1	-4%	2%	nt	-10%	nt	-5%
COc1cc2ncnc(NCc3cccc(Cl)c3)c2cc1OC	15µM*	-23%	-12%	?	-25	15µM*
O=c1cc(CN2CCOCC2)c2ccccc2o1	-12%	9%	nt	4%	0	-1%
CCn1cc(CN2CCC(C(=O)Nc3cccc(-c4cscn4)c3)CC2)cn1	-4%	1%	-1%	-1%	-11	-8%
COc1ccc(-n2cc(CN3CCC(OC)CC3)c(-c3cccc(F)c3)n2)cc1	-1%	9%	7%	7%	-25	1%
COc1ccc(N(Cc2cccs2)C(=O)c2ccc(OCC(C)C)cc2)cc1	?	-22%	nt	-21%	nt	21µM*
CCCCn1c(SCC(=O)Nc2nnc(CC)s2)nc2c1c(=O)n(C)c(=O)n2C	23µM*	-65%	1%	-10%	1	12µM*
CC(C)[C@H](NC(N)=O)C(=O)Nc1cccc(S(=O)(=O)NC2=NCCCCC2)c1	10%	-3%	-1%	8%	14	5%
Cc1ccc(NC(=S)N2CCN(S(C)(=O)=O)CC2)cc1C	-14%	3%	0%	0%	8	23%
Cc1ccc(OCCn2c(CCNC(=O)C3CCCCC3)nc3ccccc32)cc1	nt	0%	nt	5%	nt	nt
O=C(CCc1ccccc1)NCCc1csc(-c2cccc(F)c2)n1	?	-23%	nt	-22%	nt	18µM*
